Data reported in PubChem BioAssay (NCATS).
Results filed as inconclusive are left out. A number with no mark means an inactive call. The source made the active and inactive calls. The call rests on the fitted dose curve; in most records, active means well fitted inhibition curve with a large enough effect; inconclusive means small, poorly fitted or top-dose-only effect; inactive means flat fitted curve, though single readings scatter.

target: Calcium and integrin-binding protein 1 (Homo sapiens) (UniProt Q99828); test: Primary qHTS for Identification of Calcium Integrin Binding Protein 1 (CIB1) Competitor (AID 1508620); conditions: CIB1-GST / FITC-alphaIIb peptide fluorescence polarization; series mostly up to 114 µM; activity change, negative = inhibition: at the top concentration; further: top concentration of the series differs between compounds
Sequence (Q99828 whole entry, looked up): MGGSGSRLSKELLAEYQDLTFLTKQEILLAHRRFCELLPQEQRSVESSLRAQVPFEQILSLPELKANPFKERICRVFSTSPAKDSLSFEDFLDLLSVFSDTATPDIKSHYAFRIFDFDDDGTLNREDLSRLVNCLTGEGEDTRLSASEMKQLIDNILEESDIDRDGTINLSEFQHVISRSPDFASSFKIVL
Method in brief: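 Fluorescence polarization competition: GST-tagged CIB1 (1 uM final) preincubated with compound 15 min at room temperature, then FITC-labelled alphaIIb peptide (100 nM final) added. After 15 min at room temperature, polarization read at Ex 480/Em 540.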
On the % scale 0 is the no-effect control and ±100 the full control effect.

Structure (SMILES) | activity change, negative = inhibition [%] | Potency
Cc1nnc(-c2cnn(C)c2N)n1CCCc1cccnc1 | 7.75 | –
Cc1cc(N[S+](=O)([O-])c2ccc(NC(=O)Cn3c(=O)oc4ccc(Cl)cc43)cc2)no1 | 1.67 | –
N#Cc1nc(NC2CCCC2)c2ncn(-c3cc(F)cc(F)c3)c2n1 | -1.93 | –
Nc1ccc2c(=O)n3nc(Nc4ccc5c(c4)CCC5)sc3nc2c1 | -16.4 | –
Cc1cc(C)nc(NC(=S)N2CCN(c3ncccn3)CC2)c1 | -0.681 | –
O=C1CCCC2=C1C(c1[nH]ncc1Cl)NC(=S)N2 (stereo not given) | -4.97 | –
Cc1cc2c(s1)c1cnn(Cc3ccccc3Cl)c(=O)c1n2C | 4.23 | –
Cc1cc2c(s1)c1cnn(Cc3ccc(C(F)(F)F)cc3)c(=O)c1n2C | 1.04 | –
c1nc(NCCc2cnc[nH]2)c2cc(-c3ccc4c(c3)OCO4)ccc2n1 | – | inactive
Cc1cc(C)nc(NC(=S)N2CCN(c3ccc(Cl)cc3F)CC2)c1 | -4.34 | –
Cc1cc(NS(=O)(=O)c2ccc3c(c2)CCC(=O)N3)ccc1F | 1.56 | –
COc1ccc(S(=O)(=O)N2CCN(C(=O)C3COc4ccccc4O3)CC2)cc1 (stereo not given) | 3.19 | –
Cn1nnnc1Sc1ncnc2scc(-c3cccc(C#N)c3)c12 | -6.72 | –
O=C1c2ccccc2NC(c2ccc(-c3ccc(-c4ccccc4)cc3)o2)N1O (stereo not given) | -12.7 | –
c1cncc(-c2ccc(CNc3nc(C4CCCC4)nc4ccccc34)cc2)c1 | 6.46 | –
CC(=O)Nc1ccc(CNc2ncnc3ccc(-c4c(C)noc4C)cc23)cc1 | 1.71 | –
O=C(Nc1ccccc1)OCc1c(-c2ccccc2)no[n+]1[O-] | 0.45 | –
CCc1ccc(NC(=O)C(=O)NNC(=O)Cc2ccc(Cl)c(Cl)c2)cc1 | -5.49 | –
CCOc1ccc(CNc2ccc(-c3nc4ccccc4[nH]3)cc2)cc1 | -2.36 | –
COc1ccccc1-c1nnc2n1N=C(c1ccc(OC(F)F)c(OCC3CC3)c1)CS2 | 1.36 | –

Structure (SMILES) | activity change, negative = inhibition [%] | Potency
COc1ccc(CN2C(=O)c3ccccc3NC2c2ccc(OC)c(COc3ccc(NC(C)=O)cc3)c2)cc1 (stereo not given) | 5.34 | –
CCc1nn2c(=O)cc(N3C(C)CNCC3C)nc2s1 (stereo not given) | 0.291 | –
CCCCN(C)C(=O)Cn1nc(-c2ccccc2C)ccc1=O | 7.38 | –
Cc1cnc(-c2ccccc2C2CC2)nc1NCc1ccc(-c2cccnc2)cc1 | 1.28 | –
CCCn1c(C)nc2c(NCCN(CC)CC)nc(C)nc21 | 8.2 | –
CC1(C)CC2CC(C)(CN2S(=O)(=O)c2ccc(C(=O)Nc3cccc(S(=O)(=O)N4CCOCC4)c3)cc2)C1 (stereo not given) | 8.98 | –
CC(C)(C)OC(=O)N1CCN(c2ccc(OCc3ccc(-c4ccc(C#N)cc4)o3)cc2)CC1 | -9.52 | –
CC(C)(C)OC(=O)N1CCN(c2ccc(NCc3occc3-c3ccc(C#N)cc3)cc2)CC1 | -8.68 | –
c1cncc(-c2ccc(CNc3nc(N4CCOCC4)nc4ccccc34)cc2)c1 | 5.6 | –
Cc1ccc2nc3sc(C(=O)Nc4ccncc4)cc3cc2c1 | -1.51 | –
Cc1cc(C)nc(NC(=S)N2CCN(c3ccccn3)CC2)c1 | – | inactive
O=S(=O)(Nc1ccccc1)c1ccc(O)c2ncccc12 | -4.49 | –
Oc1cc(NCCc2cccnc2)cc2cccnc12 | -26.1 | –
COc1cccc(C2c3c(ncn(-c4cccc(Cl)c4)c3=N)Oc3ccc4ccccc4c32)c1 (stereo not given) | 7.76 | –
Cn1nnnc1Sc1ncnc2scc(-c3ccc(Br)cc3)c12 | 2.39 | –
COc1cccc(C2=Nn3c(nnc3-c3ccccc3C)SC2)c1 | -13.2 | –
N#Cc1cccc(CSc2nc3ncc(Br)cc3[nH]2)c1 | -23.2 | –
C#CCOc1ccc(-c2no[n+]([O-])c2C#N)cc1 | -6 | –
N#Cc1nc(NCCCO)nc(Nc2ccccc2)n1 | 0.426 | –
O=S1(=O)N=C(Oc2cccc(-c3ccccc3)c2)c2ccccc21 | 2.12 | –
